“And” between values parts separate entries of the source, which are not always exact repeats. Equal values may be shown once. More than one record can exist for a structure, and the calls need not agree. The source made the active and inactive calls. The calls were made as follows: active = hit-call score of the fitted dose curve at least 0.9, where 1 is the maximum; inactive = score below 0.9.
What was measured:
[1] = read-out: Urokinase-type plasminogen activator receptor (uPAR), PLAUR (gene 5329); test: BSK_4H_uPAR: BioMAP Diversity Plus: 4H Assay for Urokinase-type plasminogen activator receptor (uPAR) Biomarker Activity (AID 2283030); conditions: primary human endothelial cells (HUVEC); actives raise or lower the signal
Outline: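 Primary human umbilical vein endothelial cells were exposed to chemical for 24 h before cell-surface uPAR was quantified by ELISA. Activity was fitted bidirectionally against the DMSO negative control baseline.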

[2] = read-out: Vascular endothelial growth factor receptor 2 (Homo sapiens) (UniProt P35968); test: BSK_4H_VEGFRII: BioMAP Diversity Plus: 4H Assay for Vascular endothelial growth factor receptor 2 (VEGFR2) Biomarker Activity (AID 2283031); conditions: primary human endothelial cells (HUVEC); actives raise or lower the signal
Outline: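 Primary human umbilical vein endothelial cells in the BioMAP 4H system were dosed with test chemical, and 24 h later VEGFRII was measured by ELISA. Activity was fitted bidirectionally against DMSO as negative control and baseline.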

[3] = read-out: Vascular cell adhesion molecule 1 (VCAM1), VCAM1 (gene 7412); test: BSK_4H_VCAM1: BioMAP Diversity Plus: 4H Assay for Vascular cell adhesion molecule 1 (VCAM1) Biomarker Activity (AID 2283033); conditions: primary human endothelial cells (HUVEC); actives raise or lower the signal
Outline: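 Primary human umbilical vein endothelial cells, 4H stimulation system, treated for 24 h; cell-surface VCAM-1 quantified by ELISA. Bidirectional fitting against DMSO; cytotoxicity tracked by SRB total-protein staining in parallel cultures.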

[4] = read-out: Interferon-gamma inducible Protein 10 (IP10), CXCL10 (gene 3627); test: BSK_BE3C_IP10: BioMAP Diversity Plus: BE3C Assay for Interferon-gamma inducible Protein 10 (IP10) Biomarker Activity (AID 2283034); conditions: primary human bronchial epithelial cells; actives raise or lower the signal
Outline: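 Primary human bronchial epithelial cells, with IP-10 measured by ELISA 24 hours after chemical dosing. Bidirectional fit against DMSO; cytotoxicity checked by SRB total protein staining in parallel cultures.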

[5] = read-out: Monokine induced gamma interferon (MIG), CXCL9 (gene 4283); test: BSK_BE3C_MIG: BioMAP Diversity Plus: BE3C Assay for Monokine induced gamma interferon (MIG) Biomarker Activity (AID 2283035); conditions: primary human bronchial epithelial cells; actives raise or lower the signal
Outline: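 MIG level was determined by ELISA after 24 h chemical treatment of primary human bronchial epithelial cells. Values were fitted bidirectionally with DMSO as the negative control and activity baseline.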

[6] = read-out: Plasminogen activator inhibitor-1 (PAI1), SERPINE1 (gene 5054); test: BSK_BE3C_PAI1: BioMAP Diversity Plus: BE3C Assay for Plasminogen activator inhibitor-1 (PAI1) Biomarker Activity (AID 2283037); conditions: primary human bronchial epithelial cells; actives raise or lower the signal
Outline: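 Primary human bronchial epithelial cells (BE3C system) exposed 24 h; PAI-1 quantified by ELISA. Parallel sulforhodamine B staining of total protein flags cytotoxicity. Bidirectional fit versus DMSO.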

[7] = read-out: urokinase plasminogen activator (uPA), PLAU (gene 5328); test: BSK_BE3C_uPA: BioMAP Diversity Plus: BE3C Assay for urokinase plasminogen activator (uPA) Biomarker Activity (AID 2283038); conditions: primary human bronchial epithelial cells; actives raise or lower the signal
Outline: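 Human primary bronchial epithelial cells were exposed to chemical for 24 h, then uPA levels were measured by ELISA. Responses were fitted bidirectionally against DMSO as negative control and baseline. Parallel SRB staining of total protein gauged overt cytotoxicity.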

[8] = read-out: Urokinase-type plasminogen activator receptor (uPAR), PLAUR (gene 5329); test: BSK_BE3C_uPAR: BioMAP Diversity Plus: BE3C Assay for Urokinase-type plasminogen activator receptor (uPAR) Biomarker Activity (AID 2283039); conditions: primary human bronchial epithelial cells; actives raise or lower the signal
Outline: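 Primary human bronchial epithelial cells dosed for 24 h; uPAR quantified by ELISA with bidirectional fitting against DMSO. Overt cytotoxicity assessed in parallel cultures by SRB total-protein staining (0.1% SRB, 560 nm).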

[9] = read-out: Human Leukocyte Antigen - DR isotype (HLADR), HLA-DRA (gene 3122); test: BSK_BE3C_HLADR: BioMAP Diversity Plus: BE3C Assay for Human Leukocyte Antigen - DR isotype (HLADR) Biomarker Activity (AID 2283032); conditions: primary human bronchial epithelial cells; actives raise or lower the signal
Outline: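 Human primary bronchial epithelial cells (BE3C system) exposed to compound for 24 hours; cell-surface HLA-DR measured by ELISA, fitted bidirectionally relative to DMSO. Total protein by SRB in parallel cultures tracked cytotoxicity.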

[10] = read-out: Transforming growth factor beta 1 (TGFb1), TGFB1 (gene 7040); test: BSK_BE3C_TGFb1: BioMAP Diversity Plus: BE3C Assay for Transforming growth factor beta 1 (TGFb1) Biomarker Activity (AID 2283036); conditions: primary human bronchial epithelial cells; actives raise or lower the signal
Outline: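 Primary human bronchial epithelial cells dosed with chemical; TGF-b1 measured by ELISA 24 h after dosing. Bidirectional curve fitting against DMSO negative control; SRB total-protein staining in parallel cultures gauged cytotoxicity.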

Measured: AC50

O=P(O)(O)OCCC(F)(F)C(F)(F)C(F)(F)C(F)(F)C(F)(F)C(F)(F)F
active: [3] 6.01 µM
inactive: [1] | [2] | [3] | [4] | [5] | [6] | [7] | [8]

FC(F)(F)C(F)(F)C(F)(F)C(F)(F)C(F)(F)C(F)(F)CCS
not listed: [10]
inactive: all other assays above

CC(C)(C)C(=O)CC(=O)C(F)(F)C(F)(F)C(F)(F)F
not listed: [2] | [9] | [10]
inactive: all other assays above

OCCCC(F)(F)C(F)(F)C(F)(F)F
not listed: [2] | [9] | [10]
inactive: all other assays above

O=C(O)C=C(C(F)(F)F)C(F)(F)F
active: [3] 15.2 µM and 5.95 µM
not listed: [2] | [9] | [10]
inactive: all other assays above

NC(=O)C(F)(F)C(F)(F)C(F)(F)C(F)(F)F
active: [6] 4.8 µM
inactive: [1] | [9] | [3] | [4] | [5] | [6] | [7] | [8]

C=CC(=O)OCC(F)(F)C(F)(F)C(F)(F)C(F)(F)C(F)(F)C(F)(F)C(F)(F)F
not listed: [2] | [9] | [10]
inactive: all other assays above

FC(F)(F)C(F)(F)C(F)(F)C(F)(F)C(F)(F)C(F)(F)C(F)(F)I
not listed: [2] | [9] | [10]
inactive: all other assays above

O=C(Cl)C(F)(F)C(F)(F)C(F)(F)C(F)(F)C(F)(F)C(F)(F)C(F)(F)C(F)(F)F
active: [4] 39.8 µM and 36.6 µM and 44.6 µM | [5] 55.3 µM and 46.6 µM and 46.1 µM | [7] 51.7 µM and 48.2 µM and 47.1 µM | [8] 47.8 µM and 53.7 µM and 48.4 µM
inactive: [1] | [3] | [6]

FC(F)(F)C(F)(F)C(F)(F)CI
not listed: [2] | [9] | [10]
inactive: all other assays above

C=CC(F)(F)C(F)(F)C(F)(F)C(F)(F)C(F)(F)C(F)(F)C(F)(F)C(F)(F)C=C
not listed: [9] | [10]
inactive: all other assays above

FC(F)(F)C(F)(F)C(F)(F)C(F)(F)CCI
not listed: [2] | [9] | [10]
inactive: all other assays above

COC(=O)CCC(F)(F)C(F)(F)C(F)(F)C(F)(F)F
not listed: [2] | [10]
inactive: all other assays above

CCN(CC)c1ccc2c(C)cc(=O)oc2c1
not listed: [2]
inactive: all other assays above

OCC(F)(F)C(F)(F)C(F)(F)F
not listed: [2] | [10]
inactive: all other assays above

OCC(F)(F)C(F)(F)C(F)(F)C(F)(F)C(F)(F)C(F)F
not listed: [2] | [10]
inactive: all other assays above

CCc1c(Br)c(Br)c(Br)c(Br)c1Br
not listed: [2] | [9]
inactive: all other assays above

FC(F)(F)C(F)(F)C(F)(F)C(F)(F)C(F)(F)C(F)(F)CC1CO1 (stereo not given)
not listed: [9] | [10]
inactive: all other assays above

O=S(=O)(OCC(F)F)C(F)(F)F
not listed: [2] | [9] | [10]
inactive: all other assays above

O=C(O)C(F)(F)C(F)(F)F
not listed: [2] | [9] | [10]
inactive: all other assays above

O=C(O)C(F)(OC(F)(F)C(F)(OC(F)(F)C(F)(F)C(F)(F)F)C(F)(F)F)C(F)(F)F (stereo not given)
not listed: [2] | [9] | [10]
inactive: all other assays above

C=CC(F)(F)C(F)(F)C(F)(F)C(F)(F)C(F)(F)C(F)(F)C(F)(F)C(F)(F)F
not listed: [2] | [10]
inactive: all other assays above

Nc1ccc([N+](=O)[O-])cc1O
active: [8] 20 µM
not listed: [2] | [9]
inactive: all other assays above

FC1CC(F)(F)C(F)(F)C1(F)F (stereo not given)
not listed: [2] | [9] | [10]
inactive: all other assays above

O=C(O)C(F)(F)C(F)(F)C(F)(F)C(F)(F)C(F)(F)C(F)(F)C(F)(F)C(F)(F)C(F)(F)C(F)(F)C(F)(F)C(F)(F)C(F)(F)F
not listed: [2] | [9] | [10]
inactive: all other assays above

CO[Si](OC)(c1ccccc1)c1ccccc1
active: [4] 26.6 µM
not listed: [2]
inactive: all other assays above

O=C(O)C(F)(F)C(F)(F)C(F)(F)C(F)(F)F
not listed: [2] | [10]
inactive: all other assays above

C=CC(=O)OCC(F)(F)C(F)(F)C(F)(F)C(F)(F)COC(=O)C=C
active: [1] 57.8 µM and 55.1 µM | [3] 25.5 µM and 24 µM | [4] 45.1 µM and 45.8 µM | [5] 44.1 µM and 46.5 µM | [7] 8.4 µM and 8.81 µM | [8] 21.5 µM
inactive: [6] | [8]

C=CC/C=C/C/C=C/C/C=C/C
not listed: [2] | [9]
inactive: all other assays above

CCCCOCCOCCOC(=O)CCCCC(=O)OCCOCCOCCCC
not listed: [2] | [9]
inactive: all other assays above

CCCCC(CC)COP(=O)(O)OCC(CC)CCCC (stereo not given)
active: [4] 32 µM and 31.2 µM | [5] 32.8 µM and 29.5 µM | [6] 16.2 µM and 20 µM | [8] 5.24 µM
inactive: [1] | [2] | [3] | [7] | [8]

O=C(O)C(F)(F)C(F)(F)OC(F)(F)F
not listed: [2] | [10]
inactive: all other assays above

OCC(F)(F)C(F)(F)C(F)(F)C(F)F
not listed: [2] | [9] | [10]
inactive: all other assays above

FC(F)(F)C(F)(F)CNCC(F)(F)C(F)(F)F
not listed: [2] | [9] | [10]
inactive: all other assays above

FC(F)(F)C(F)(F)C(F)(F)C(F)(F)C(F)(F)C(F)(F)C(F)(F)Br
not listed: [2] | [9] | [10]
inactive: all other assays above

FC(F)(Br)C(F)(F)C(F)(F)C(F)(F)C(F)(F)C(F)(F)Br
not listed: [2] | [9] | [10]
inactive: all other assays above

O=C(O)C(F)(F)C(F)(F)C(F)(F)C(F)(F)C(F)(F)C(F)(F)C(F)(F)C(F)(F)Cl
active: [9] 18.2 µM and 17.6 µM | [3] 56.8 µM | [4] 18.3 µM and 17.9 µM | [5] 46.6 µM and 46.5 µM | [6] 18 µM and 12.2 µM | [7] 45.7 µM and 45.8 µM | [8] 48.6 µM and 44.4 µM
inactive: [1] | [3]

CCCCCCC(C)OC(=O)CCCCC(=O)OC(C)CCCCCC (stereo not given)
not listed: [2]
inactive: all other assays above

Reference: PubChem BioAssay (EPA / NIEHS)
